LDHA block – qHTS assay for inhibitors of human lactate dehydrogenase | actives 0.15% (n = 480,000) | activity change, % (values are at about 110 or 230 µM) | L-lactate dehydrogenase A chain (Homo sapiens), P00338 | purified LDHA, NADH/diaphorase-resazurin fluorescence; hits give low values; in the data active means activity change below about -30%; inconclusive means mostly about -25% to -30%;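 further: plate controls were DMSO wells for no effect and wells without enzyme for full effect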
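Resorufin fluorescence (ex540/em590), read at 0 and 20 min after diaphorase/resazurin addition, reports the NADH left after a 5 min room-temperature reaction of 2 nM human LDH5 with 0.06 mM NADH and 0.2 mM pyruvate.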
pAkt inh – HTS Assay for Inhibitors of Akt Phophorylation: Primary Screen; Neuro2A IGF-stimulated pAkt S473 HTRF, 20 min; hits give low values; activity change, % for hits at 50 µM; actives 0.32% (n = 360,000); in the data active means activity change below about -80%; inconclusive means mostly about -51% to -80%; further: on the % scale 0 is the no-effect control and ±100 the full control effect
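Single-point screen (50 µM final compound) in Neuro2A cells stimulated 20 min with 6 nM IGF at 37 deg C. After lysis, Ser473-phosphorylated Akt read by HTRF (ex 330 nm, em 615/665 nm) as the 665/615 ratio.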
TSHR antag – Antagonists of the Thyroid Stimulating Hormone Receptor: HTS campaign | Thyrotropin receptor (Homo sapiens), P16473 | TSHR-expressing cells, TSH-stimulated cAMP HTRF, 2 h; hits give low values | activity change, negative = inhibition, % at 11.5 µM | actives 0.2% (n = 330,000) | AID 504810, 2011;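 active means activity change below a set negative limit, meaning inhibition stronger than a set level, cut at about -70% in these data; inconclusive means activity change between two set negative limits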; further: on the % scale 0 is the no-effect control and ±100 the full control effect
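Freshly harvested TSHR cells receive pin-tooled compound, then EC80 TSH at 4nM final. After 2 hours at 37 deg C, antibody in lysis buffer and cAMP-d2 are added; 30 minutes at ambient temperature precede the HTRF read.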
RGS4 inh – Inhibitors of Regulator of G Protein Signaling (RGS) 4: qHTS; AID 504845, 2011; Potency, µM (top dose mostly 114 µM), inactives show top-dose activity change, negative = inhibition, actives largely listed as inhibitors; actives 0.039% (n = 390,000); Regulator of G-protein signaling 4 (Homo sapiens), P49798; Transcreener GDP fluorescence polarization, RGS4-accelerated GTP hydrolysis; further: potency means the concentration at half of the fitted maximal effect; on the % scale 0 is the no-effect control and ±100 the full control effect; nearly all actives have a fitted effect of over 75% in size
Target sequence (P49798 whole entry, looked up): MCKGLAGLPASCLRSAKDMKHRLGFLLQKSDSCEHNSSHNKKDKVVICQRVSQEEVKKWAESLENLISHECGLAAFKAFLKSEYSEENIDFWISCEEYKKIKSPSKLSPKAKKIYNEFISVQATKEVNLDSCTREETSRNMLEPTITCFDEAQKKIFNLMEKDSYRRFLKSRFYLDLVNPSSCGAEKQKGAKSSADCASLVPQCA
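MLSMR compounds (23 nl, pin-transferred) preincubated 10 min at room temperature with a 500nM (2x) first reagent, then RGS4 at 900nM (2x) plus Transcreener GDP mix added; fluorescence polarization (620/688 nm) read before and after 90 min at 30 °C.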
TCR activator – Activators of T cell receptors: qHTS campaign. primary human leukocytes, anti-CD3, IL-2 HTRF, 48 h. Potency, µM (titrated, usually from 9.22 µM), without a hit: at the highest dose activation of IL-2 secretion, actives largely listed as activators. 330,000 tested, under 10 active. AID 504894, 2011; further: % of control where 0% means no effect
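Primary human leukocytes receive a-CD3 beads and test compound and are incubated 48 hr. Secreted IL-2 is then assayed by HTRF, measuring 665nm acceptor emission after 320nm excitation of the europium donor.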
GRP78 ERSR act – qHTS for Inducers of the Endoplasmic Reticulum Stress Response (ERSR) in Human Glioma: qHTS; AID 602332, 2012; Potency, µM, for inactives: at the highest dose activation, most hits filed as activators; U87-MG GRP78 promoter luciferase reporter, 16 h; actives 0.02% (n = 420,000); further: potency means the concentration at half of the fitted maximal effect; series mostly up to about 76 µM; % of control where 0% means no effect; nearly all actives have a fitted effect of over 35% in size
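Stably transfected U87-MG human glioma cells carrying a GRP78-based luminescent sensor were seeded at 1000 cells/well, pin-dosed with compounds and incubated 16 h. Luciferase reagent was then added, and end-point luminescence was read after 10 min at room temperature.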
The depositor's hits bear a star; i = inactive; ? = inconclusive; . = no result given; ! = not confirmed by another sample; [ ] = remark or other dose. Hits are enriched below; roughly 0.55% of the tested compounds scored in any of these assays. Unless noted, the call rests on the fitted dose curve; in most records, active means well fitted curve in the direction sought with a large enough effect; inconclusive means small, poorly fitted or top-dose-only effect, or another doubt; inactive means no such curve, though single readings can be large; an effect the other way counts as inactive or inconclusive.

SMILES | LDHA block | pAkt inh | TSHR antag | RGS4 inh | TCR activator | GRP78 ERSR act
COc1cccc(/C=N/NC(=O)CSc2cccc3cccnc23)c1 | -2.4 | i | -3.6 | 7.4% | -4.1% | 4.3%
CC(C)Cn1c2c(c(=O)[nH]c1=O)C(c1ccc(F)cc1)C1=C(COC1=O)N2 (stereo not given) | -0.7 | . | . | . | . | .
COc1ccc(-c2nc(C)c(C(=O)NCc3ccccc3OC)s2)cc1 | -2.0 | . | . | . | . | .
CN(C)C(Cc1ccccc1)C(=O)c1cc2ccccc2o1 (stereo not given) | 12.2 | . | . | . | . | .
Cc1ccc2c(C)c(C(=O)Nc3nc(-c4ccc(C)s4)ns3)oc2c1 | -32.6* | . | . | . | . | .
C=CCNC(=O)c1ccc(NC(=O)C2=CSCCO2)cc1 | -13.8 | i | -135.5* | -0.5% | -1.2% | -11.4%
CCCCNC(=O)CN1CCN(Cc2ccc3cc(OC)ccc3c2)CC1 | -33.0* | i | -2.0 | 1.9% | 6.5% | -3.1%
NC(=O)COc1ccc(C2CC(=O)Nc3nc(N4CCCCC4)sc32)cc1 (stereo not given) | 124.9 | . | . | . | . | .
O=c1oc2c3c4c(cc2c(C(F)(F)F)c1CCN1CCOCC1)CCCN4CCC3 | -14.7 | -109.3%* | -6.5 | 22.1% | 1.3% | -4.1%
Nc1ccc2nc(-c3ccc(-c4nc5ccc(N)cc5[nH]4)cc3)[nH]c2c1 | -10.2 | i | -6.7 | ? | -17.3% | 0.8%
COc1cccc(CNC(=O)CSCc2cnn(-c3ccccc3)c2-n2cccc2)c1OC | 1.9 | -119.3%* | -3.8 | 2.8% | -0.2% | -3.4%
CCOc1ccc2oc(=O)cc(CN3CCN(c4ccccc4)CC3)c2c1 | -30.2*! | . | . | 30.7% | . | -0.6%
CCOc1ccc2oc(=O)cc(CN3CCOCC3)c2c1 | -8.0 | i | 1.0 | -4.3% | 1.0% | -2.2%
Cc1nc2c(cc(OCC(O)COc3ccc(C#N)cc3)c3ccsc32)s1 (stereo not given) | 78.7 | . | . | . | . | .
N#CCCn1cc(/C=C(\C#N)c2nc3ccccc3s2)c(-c2ccc(F)cc2)n1 | -6.1 | -87.7%* | 4.1 | 1.6% | 0.4% | -7.2%
Cc1c(C(=O)Nc2cccc(C(F)(F)F)c2)sc2c1C(c1cccc(O)c1)CC(=O)N2 (stereo not given) | 3.9 | . | . | . | . | .
CCn1cc(C(=O)NCC(OC)OC)c(=O)c2cc(S(=O)(=O)N3CCOCC3)ccc21 | -13.3 | i | -38.3 | 15.3% | -3.4% | -0.7%
O=c1ccn([C@@H]2O[C@H](COP(=O)(O)O)[C@@H](O)[C@H]2O)c(=O)[nH]1 | . | . | . | 37.7µM* | . | -1.2%
NC(N)=NCc1ccc(F)cc1 | -1.2 | . | . | . | . | .
O=C(CSc1nc(-c2ccco2)nc2ccccc12)N1CCCCCCC1 | 7.1 | . | . | . | . | .
C=CCOC(=O)C1CC=CCC1C(=O)Oc1ccc(F)cc1F (stereo not given) | -1.6 | -80.3%* | -8.3 | 5.8% | . | -2.3%
O=C(O)/C=C/c1ccc(Cn2ccnc2)cc1 | -5.1 | i | . | -34.8% | -8.9% | -4.9%
CCOc1ccc(-c2nc(C#N)c(NCc3ccc4c(c3)OCO4)o2)cc1 | -31.2*! | i | 7.1 | 16.7% | -0.5%[46.1 µM] | 2.3%
CC(C)Cn1c(SCC(=O)c2ccc(C#N)cc2)nnc1-c1ccccc1 | -19.9 | . | . | . | . | .
COc1cc2[nH]c(C(=O)Nc3ccc(F)cc3)cc2c(OC)c1OC | . | . | -77.7* | . | . | .
SMILES | LDHA block | pAkt inh | TSHR antag | RGS4 inh | TCR activator | GRP78 ERSR act
COc1cccc(NC(=O)CSc2ncnc3c2cnn3Cc2ccccc2)c1 | -3.2 | i | -23.5 | 9.7% | -1.2% | -2.2%
CC(C)c1cc(=O)oc2c3c4c(cc12)CCCN4CCC3 | -5.6 | i | 12.9 | -23.6% | . | -5.5%
Cc1nc(Nc2nc3ccccc3o2)nc(C)c1C(=O)Nc1cccc(C(F)(F)F)c1 | -1.9 | . | . | . | . | .
C=CCN1C(=O)/C(=C/c2ccc(OC(C)=O)c(OCC)c2[N+](=O)[O-])SC1=S | 10.0 | i | -92.4* | ? | -2.8% | -0.3%
CCN(c1ccc(-c2csc(-c3cccs3)n2)cc1)S(C)(=O)=O | 7.6 | . | . | . | . | .
CC(=O)c1c(C)[nH]c(C(=O)CSc2ccc(Br)cc2)c1C | 5.6 | . | . | . | . | .
O=C(Cn1[nH]c(=O)c2ccccc2c1=O)Nc1ccc(-c2nnc3n2CCCCC3)cc1 | -5.0 | i | 4.0 | -12.5% | 7.4% | 4.4%
COc1ccc(CC(=O)Nc2nc3ccccc3[nH]2)cc1 | -2.4 | i | 29.9 | 19.9% | -2.3% | -1.1%
COc1ccc(Br)cc1/C=N/NC(=O)CN1CCCCC1 | -0.5 | i | -121.8* | 3.6% | -5.1% | -4.6%
CCCCCCC(=O)Nc1nnc(CC)s1 | -0.4 | -122.9%* | -10.9 | 22.1% | 5.2%[46.1 µM] | -1.1%
CCOc1ccccc1CN1CCCCCC1c1sccc1C (stereo not given) | -30.8* | . | . | . | . | .
C[C@H](O)[C@@H]1C(=O)N2CCc3ccc(-c4ccccc4)cc3[C@@H]2C[C@@H]1N(C)C(=O)c1cccnc1 | -0.7 | i | . | . | . | -2.4%
CCOc1ccc(Cn2c(O)cc(=O)[nH]c2=O)cc1 | -2.0 | -117.4%* | 5.9 | ? | -0.5%[46.1 µM] | -3.1%
CCOC(=O)N1CCC(N2CCN(S(=O)(=O)CC)CC2)CC1 | -33.6* | i | -2.8 | 18.3% | 6.8% | -2.5%
CCOc1ccccc1-n1c(=S)sc2c(=O)n(-c3ccc(F)cc3)c(SCC(=O)O)nc21 | -1.5 | i | -70.9* | 4.0% | 7.1% | -3.8%
O=C(CCSc1ccc(Cl)cc1)c1cccs1 | 0.3 | -107.4%* | -13.1 | -26.9% | -1.7% | -17.4%
Nc1ccc(-c2nc3ccc(-c4nc5ccc(N)cc5[nH]4)cc3[nH]2)cc1 | -2.1 | . | -15.4 | 26.7µM* | . | -6.3%
CC1SCC(=NOCc2ccccc2)CS1 (stereo not given) | -5.5 | i | -70.4* | -0.6% | -1.2% | -5.4%
Cc1cc2cc(N)ccc2[nH]1 | 1.3 | . | . | . | . | .
Cc1ccccc1Oc1ccc2c(c1)[C@@H]1C[C@H](N(C)C(=O)c3cccnc3)[C@H]([C@H](C)O)C(=O)N1CC2 | -32.4* | i | . | . | . | 0.3%
COc1ccc(NC(=O)CSc2nnc(-c3cccs3)n2-c2ccccc2)cc1 | -0.6 | -107.2%* | 1.6 | -3.3% | -6.9% | -7.4%
O=C(CSc1nnc(C2CC2)n1C1CC1)c1c[nH]c(C(=O)N2CCCC2)c1 | -32.0* | . | . | . | . | .
CCN1CCN(c2cc(C)c3cc(NC(=O)CC4CCCCC4)ccc3n2)CC1 | -0.3 | . | . | . | . | .
Cc1ccc2c(C(=O)O)cc(-c3cccs3)nc2c1C | -13.8 | . | . | . | . | .
